High-throughput results from PubChem.
Hits are enriched below; roughly 3.8% of the tested compounds scored in any of these assays.
H9c2 protect – cardioprotection against H2O2-induced cell death, primary screen, uHTS, H9c2 cells, ATPLite luminescence; AID 588492, 2011; protection from H2O2 cell death, % at 20 µM; 0.63% of 360,000 active; H9c2 cardiomyocytes, H2O2 injury protection, 2 h;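 active = compounds giving at least 50% protection of heart cells from peroxide-induced death in the single-dose screen, raw or plate-pattern-corrected value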;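 also: 0% = DMSO wells with peroxide and 100% = DMSO wells without peroxide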
MPTP inh – mitochondrial permeability transition pore inhibitors, primary screen, biochemical, isolated mouse mitochondria, absorbance. Ca2+ swelling absorbance, 30 min. inhibition, % at 10 µM. 1.4% of 360,000 active. AID 602449, 2012;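 active = inhibition of 50% or more, scaled per plate between neutral and stimulator controls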;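 also: 0% = DMSO wells given calcium and 100% = 1 mM EGTA wells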
aDG glyco act – activators of alpha-DG glycosylation, primary screen, uHTS, Pro5-aDG cells, AlphaScreen. activation, % at 10 µM. 0.22% of 360,000 active. AID 624168, 2012. alpha-DG glycosylation AlphaScreen (IIH6); 0% Pro5, 100% B10-LARGE cell signal;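 active = activation of at least 8% versus controls, or a plate z-score of at least 8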;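 also: Pro5 are CHO cells carrying HIG-tagged alpha-DG that lacks glycosylation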
SUMO Mot1 rescue – yeast Mot1-301 growth rescue at high temperature, primary screen, SUMOylation pathway inhibitor project, S. cerevisiae, ATP luminescence, 38.5C; S. cerevisiae Mot1-301 growth rescue; percent above DMSO median, 100 means doubled; growth rescue, % at 18.8 µM; 1% of 320,000 active; AID 2716, 2010;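 active = every valid replicate shows activation above 250% relative to neutral control wells; inactive = the rest, any valid replicate at or below 250%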;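 also: OY570 slx delta 5 strain wells were the positive control but not used for scaling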
FAS TE block – FAS thioesterase domain inhibitors, primary screen, biochemical, fluorescence intensity, uHTS | Fatty acid synthase (Homo sapiens), P49327 | inhibition, % at 15 µM | 0.67% of 360,000 active | recombinant FAS-TE, OMFH fluorogenic substrate, fluorescence endpoint;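 active = compounds whose normalised, plate-corrected inhibition of enzyme fluorescence in the single-dose primary screen is 50% or more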;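 also: 0% = DMSO with enzyme and 100% = substrate without enzyme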
Yeast superoxide – reduction of superoxide in aged yeast, primary screen, HTS; S. cerevisiae aged cells, superoxide DHE fluorescence; stronger effect = lower value; superoxide response (% of plate mean), % at 10 µM; 0.18% of 330,000 active; AID 2690, 2010;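 active = superoxide response under a set limit, about three screen SD below normal, cut at about 65% in these data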;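 also: yeast aged for seven days with compound at 30 °C before DHE staining; 100% = average MFI of all compound-treated wells on the plate with controls excluded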
* marks the source's active call; other numbers are inactive results.

Results for Clc1ccc(N=c2ssnc2Cl)cc1 ?
H9c2 protect: -28; MPTP inh: 4; aDG glyco act: 0; SUMO Mot1 rescue: 340*; FAS TE block: -4; Yeast superoxide: 97

What do the screens show for `COc1cc(COCC(O)CN2CCN(CCN3C(=O)c4cccc5cccc(c45)C3=O)CC2)cc(OC)c1OC` (configuration not stated)?
H9c2 protect: 0; MPTP inh: 3; aDG glyco act: 0; SUMO Mot1 rescue: -4; FAS TE block: -9; Yeast superoxide: 108

How did C[C@H]1CN([C@@H](C)CO)C(=O)CCCn2nncc2CO[C@@H]1CN(C)C(=O)NC1CCCCC1 do in these assays?
H9c2 protect: 3; MPTP inh: 1; aDG glyco act: 0; FAS TE block: -11

Results for CC(=O)c1ccc(-c2cnc3c(NC=O)cc(-c4ccc(C(=O)NC5CC5)cc4)cn23)cc1 ?
H9c2 protect: 95*; MPTP inh: 2; aDG glyco act: 0; FAS TE block: 9

Results for N#CCc1ccc(NC(=O)Cn2c(=O)oc3ccccc32)cc1 ?
H9c2 protect: 4; MPTP inh: 1; aDG glyco act: 0; SUMO Mot1 rescue: -14; FAS TE block: -6; Yeast superoxide: 99

Results for Cc1c(Cl)cnc(NC(=O)COC(=O)c2ccc([N+](=O)[O-])s2)c1Cl ?
H9c2 protect: 68*; MPTP inh: -1; aDG glyco act: 0; SUMO Mot1 rescue: -8; FAS TE block: 5; Yeast superoxide: 93

Results for COc1ccc(-c2cc(C(F)(F)F)c(C#N)c(SCC(=O)O)n2)cc1OC ?
SUMO Mot1 rescue: 304*; Yeast superoxide: 101

Results for C=CCN(C(=O)C1CC(=O)N(C2CCCC2)C1)c1nc(-c2ccc(S(C)(=O)=O)cc2)cs1 (configuration not stated) ?
H9c2 protect: -11; MPTP inh: -1; aDG glyco act: 0; SUMO Mot1 rescue: -2; FAS TE block: 5; Yeast superoxide: 85

What do the screens show for `COc1ccc(CNCc2cc(Cl)ccc2O)cc1`?
H9c2 protect: 0; MPTP inh: 3; aDG glyco act: 0; SUMO Mot1 rescue: 11; FAS TE block: -7; Yeast superoxide: 99

Results for COc1ccc(NCc2cc3ccccc3[nH]c2=O)cc1 ?
H9c2 protect: 62*; MPTP inh: 0; aDG glyco act: 0; SUMO Mot1 rescue: 179; FAS TE block: -9; Yeast superoxide: 106

Results for COC(=O)c1ccc(COc2nc(C)cc(C)c2C#N)o1 ?
H9c2 protect: 1; MPTP inh: -1; aDG glyco act: 0; SUMO Mot1 rescue: 6; FAS TE block: 13; Yeast superoxide: 81

How did Cc1cc(NC(=O)Nc2cccc([N+](=O)[O-])c2)no1 do in these assays?
H9c2 protect: 9; MPTP inh: 16; aDG glyco act: 0; SUMO Mot1 rescue: -7; FAS TE block: 6; Yeast superoxide: 99

How did C/C(=N\NC(=O)Cn1c(C)nc2ccccc21)c1cccs1 do in these assays?
H9c2 protect: -8; MPTP inh: 4; aDG glyco act: 1; SUMO Mot1 rescue: -2; FAS TE block: -8; Yeast superoxide: 87

How did CCNC(=O)COC(=O)Cc1ccc(Cl)cc1Cl do in these assays?
H9c2 protect: 3; MPTP inh: 0; aDG glyco act: 0; SUMO Mot1 rescue: -8; FAS TE block: -3; Yeast superoxide: 77

Results for C=CCNC(=O)c1ccc(C2SCC(=O)N2Cc2ccco2)cc1 (configuration not stated) ?
H9c2 protect: -1; MPTP inh: 0; aDG glyco act: 0; SUMO Mot1 rescue: 16; FAS TE block: -2; Yeast superoxide: 87

What do the screens show for `O=C1C(CCc2ccccc2)ON=C(c2cnccn2)N1Cc1ccc(F)cc1` (configuration not stated)?
H9c2 protect: 4; MPTP inh: 0; aDG glyco act: 0; FAS TE block: 26

How did CN(C)c1ccnc2sc3c(SCc4ccc(Cl)cc4)ncnc3c12 do in these assays?
H9c2 protect: -7; MPTP inh: 0; aDG glyco act: 0; SUMO Mot1 rescue: 120; FAS TE block: 2; Yeast superoxide: 102

Results for O=S(=O)(Nc1ccc(O)c2ncccc12)c1ccccc1F ?
H9c2 protect: 60*; MPTP inh: 3; aDG glyco act: 0; FAS TE block: -2

How did CC(C(=O)N1CCN(c2ccccc2)CC1)c1ccc([N+](=O)[O-])cc1 (configuration not stated) do in these assays?
H9c2 protect: 5; MPTP inh: 1; aDG glyco act: 0; SUMO Mot1 rescue: 5; FAS TE block: 21; Yeast superoxide: 90

What do the screens show for `N#CCCN(C(=O)COC(=O)CCc1nc2ccccc2c(=O)[nH]1)c1ccc(F)cc1`?
H9c2 protect: 54*; MPTP inh: 0; aDG glyco act: 0; SUMO Mot1 rescue: 24; FAS TE block: -8; Yeast superoxide: 96

How did CCN1CCN(C(=S)NC(=O)c2cccs2)CC1 do in these assays?
H9c2 protect: 4; MPTP inh: -1; aDG glyco act: 0; SUMO Mot1 rescue: 3; FAS TE block: -6; Yeast superoxide: 118

What do the screens show for `Cc1ccc(C)c(S(=O)(=O)Nc2ccc(O)c3ccccc23)c1`?
H9c2 protect: -22; MPTP inh: 0; aDG glyco act: 4.3*; SUMO Mot1 rescue: -17; FAS TE block: 4; Yeast superoxide: 103

How did COc1ccc(NC(=O)CC2Sc3ncnn3C2=O)cc1 (configuration not stated) do in these assays?
H9c2 protect: -50; MPTP inh: -1; aDG glyco act: 0; SUMO Mot1 rescue: -21; FAS TE block: -5; Yeast superoxide: 108

How did O=C(CC(=O)N/N=C/c1ccccc1O)NCc1cccnc1 do in these assays?
H9c2 protect: 63*; MPTP inh: 0; aDG glyco act: 0; SUMO Mot1 rescue: 246; FAS TE block: -7; Yeast superoxide: 88

What do the screens show for `O=S(=O)(c1cccs1)N1CCN(c2ncccn2)CC1`?
H9c2 protect: 2; MPTP inh: 2; aDG glyco act: 0; SUMO Mot1 rescue: active; FAS TE block: 2; Yeast superoxide: 115

What do the screens show for `Cc1ccc(Cn2c(=N)c(S(=O)(=O)c3ccc(Br)cc3)cc3c(=O)n4ccccc4nc32)cc1`?
H9c2 protect: -4; MPTP inh: 0; aDG glyco act: 2; SUMO Mot1 rescue: 5; FAS TE block: 8; Yeast superoxide: 73
